These results are taken from publication PMC7862700, “An all-to-all approach to the identification of sequence-specific readers for epigenetic DNA modifications on cytosine”.

The target of the first experiment is T1, FLI1 (Homo sapiens, UniProt Q01543 1-452).
T1 sequence: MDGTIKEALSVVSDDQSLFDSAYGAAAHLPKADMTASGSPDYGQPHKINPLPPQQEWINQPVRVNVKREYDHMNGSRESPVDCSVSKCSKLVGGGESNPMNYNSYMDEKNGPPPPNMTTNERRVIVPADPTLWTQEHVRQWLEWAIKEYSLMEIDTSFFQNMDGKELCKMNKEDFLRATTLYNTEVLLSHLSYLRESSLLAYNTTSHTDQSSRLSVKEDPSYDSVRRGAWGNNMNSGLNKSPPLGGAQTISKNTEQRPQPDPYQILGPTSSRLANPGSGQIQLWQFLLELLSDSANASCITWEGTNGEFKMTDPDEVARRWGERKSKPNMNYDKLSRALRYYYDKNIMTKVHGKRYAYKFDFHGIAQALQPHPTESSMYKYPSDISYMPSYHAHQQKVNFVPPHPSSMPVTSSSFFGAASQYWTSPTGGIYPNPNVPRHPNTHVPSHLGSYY
The experiment can be described thus: DAPPL (digital affinity profiling via proximity ligation, sequencing); 10 mM Tris-HCl pH 7.5, 50 mM NaCl, 1 mM DTT, 4% glycerol, room temperature, 30 min; GST-TFs on glutathione beads, 16-mer random dsDNA library, 0.1% formaldehyde crosslink after washing; high values mean tight binding. Conditions: protein: recombinant; tags: N-terminal GST; dsDNA, one strand shown. In short, it runs like this: (§1)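 After expression in yeast as GST fusions, human transcription factors were bound to glutathione beads, DNA-barcoded and mixed with a tag-only sample. The pools were incubated with 200 nmole of a 16-mer random double-stranded DNA library in Tris/NaCl/DTT/glycerol buffer (30 min, room temperature), washed and crosslinked with 0.1% formaldehyde. Proximity ligation with BsaI/T4 ligase ran for 1 h at 37 °C, before PCR amplification and sequencing on an Illumina NextSeq500. Binding signal is a hexamer's read frequency for a factor divided by its frequency for the tag-only sample.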
Turning to GACCTC, the binding signal was 1.22 fold enrichment (6-mer frequency, TF over GST control). Same read-out and setting: the result for CGTTCC reads 1.43 fold enrichment (6-mer frequency, TF over GST control). Same read-out and setting: next, ACTGGC: 1.26 fold enrichment (6-mer frequency, TF over GST control). Still for that read-out and setting: next, ATGGAC: 1.21 fold enrichment (6-mer frequency, TF over GST control); CAATTG: 1.32 fold enrichment (6-mer frequency, TF over GST control); TGCCGA: 1.07 fold enrichment (6-mer frequency, TF over GST control). As to ACTCAC, the binding signal was 1.22 fold enrichment (6-mer frequency, TF over GST control). Same read-out and setting: the result for GCCTCA reads 1.34 fold enrichment (6-mer frequency, TF over GST control).

In the case of CGACCC, the binding signal is 1.42 fold enrichment (6-mer frequency, TF over GST control). Same read-out and setting: next, CCACGC: 1.28 fold enrichment (6-mer frequency, TF over GST control); TGTTCA: 1.11 fold enrichment (6-mer frequency, TF over GST control). On the same count and under the same terms, next, GAAAAA: 1.07 fold enrichment (6-mer frequency, TF over GST control). On the same count and under the same terms, the result for TGTACA reads 1.22 fold enrichment (6-mer frequency, TF over GST control); that for CGTCCT, 1.28 fold enrichment (6-mer frequency, TF over GST control); that for GAAGCA, 1.23 fold enrichment (6-mer frequency, TF over GST control).

Turning to ACTGCC, the binding signal is 1.47 fold enrichment (6-mer frequency, TF over GST control). Still for that read-out and setting: next, TGCGTA: 1.15 fold enrichment (6-mer frequency, TF over GST control). Still for that read-out and setting: the result for CGCGTC reads 1.33 fold enrichment (6-mer frequency, TF over GST control); that for CCGACA, 1.2 fold enrichment (6-mer frequency, TF over GST control).

Take GCGTTC: the binding signal was 1.07 fold enrichment (6-mer frequency, TF over GST control).

Turning to GTACAT, the binding signal was 1.4 fold enrichment (6-mer frequency, TF over GST control). The same measure, in the same setting: the result for CGACAT reads 1.37 fold enrichment (6-mer frequency, TF over GST control); that for CCTGCA, 1.28 fold enrichment (6-mer frequency, TF over GST control); that for TGCAAC, 1.27 fold enrichment (6-mer frequency, TF over GST control). As to TGCCCC, the binding signal was 1.13 fold enrichment (6-mer frequency, TF over GST control). Still for that read-out and setting: next, TGACAT: 1.27 fold enrichment (6-mer frequency, TF over GST control). Turning to CCGTAC, the binding signal was 1.39 fold enrichment (6-mer frequency, TF over GST control).

On to TGAAAC, for which the binding signal is 1.31 fold enrichment (6-mer frequency, TF over GST control). On the same count and under the same terms, next, ACTGCG: 1.24 fold enrichment (6-mer frequency, TF over GST control); CCCTCA: 1.28 fold enrichment (6-mer frequency, TF over GST control). The same measure, in the same setting: the result for TGACCA reads 1.25 fold enrichment (6-mer frequency, TF over GST control).

With TCTGAC, the binding signal is 1.26 fold enrichment (6-mer frequency, TF over GST control). Same read-out and setting: the result for ACGAAC reads 1.11 fold enrichment (6-mer frequency, TF over GST control); that for GAAGTT, 1.76 fold enrichment (6-mer frequency, TF over GST control); that for CCGGCA, 1.38 fold enrichment (6-mer frequency, TF over GST control). Same read-out and setting: the result for ACCGTC reads 1.25 fold enrichment (6-mer frequency, TF over GST control); that for CTGCCA, 1.18 fold enrichment (6-mer frequency, TF over GST control); that for GTCTCT, 1.41 fold enrichment (6-mer frequency, TF over GST control). Same read-out and setting: the result for GAAACT reads 1.22 fold enrichment (6-mer frequency, TF over GST control).

In the next experiment the target is T2, ELK1 (Homo sapiens, UniProt P19419 1-428).
T2 sequence: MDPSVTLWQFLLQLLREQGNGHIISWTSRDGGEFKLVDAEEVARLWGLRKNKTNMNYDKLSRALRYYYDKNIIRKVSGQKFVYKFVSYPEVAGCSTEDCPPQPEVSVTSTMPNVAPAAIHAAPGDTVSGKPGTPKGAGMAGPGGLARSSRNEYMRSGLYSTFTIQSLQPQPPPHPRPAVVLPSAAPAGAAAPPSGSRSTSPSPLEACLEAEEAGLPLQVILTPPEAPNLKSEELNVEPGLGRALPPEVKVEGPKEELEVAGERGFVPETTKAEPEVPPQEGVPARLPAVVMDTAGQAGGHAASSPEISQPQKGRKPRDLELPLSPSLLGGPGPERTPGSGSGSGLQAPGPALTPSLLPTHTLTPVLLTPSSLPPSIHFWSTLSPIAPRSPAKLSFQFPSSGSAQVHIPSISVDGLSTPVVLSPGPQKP
The description is as above. The following applies: protein: recombinant; tags: N-terminal GST; dsDNA, one strand shown. In short, it runs like this:
as §1
Turning to GACCTC, the binding signal was 1.35 fold enrichment (6-mer frequency, TF over GST control). Still for that read-out and setting: next, CGTTCC: 1.35 fold enrichment (6-mer frequency, TF over GST control); ACTGGC: 1.12 fold enrichment (6-mer frequency, TF over GST control). The same measure, in the same setting: next, ATGGAC: 1.22 fold enrichment (6-mer frequency, TF over GST control).

For the sequence CAATTG, the binding signal was 1.19 fold enrichment (6-mer frequency, TF over GST control). The same measure, in the same setting: the result for TGCCGA reads 1.25 fold enrichment (6-mer frequency, TF over GST control); that for ACTCAC, 1.31 fold enrichment (6-mer frequency, TF over GST control); that for GCCTCA, 1.34 fold enrichment (6-mer frequency, TF over GST control). For the sequence CGACCC, the binding signal is 1.46 fold enrichment (6-mer frequency, TF over GST control).

CCACGC: the binding signal is 1.2 fold enrichment (6-mer frequency, TF over GST control). Still for that read-out and setting: next, TGTTCA: 1.31 fold enrichment (6-mer frequency, TF over GST control). GAAAAA: the binding signal was 1.13 fold enrichment (6-mer frequency, TF over GST control).

With TGTACA, the binding signal was 1.26 fold enrichment (6-mer frequency, TF over GST control).

For CGTCCT, the binding signal was 1.44 fold enrichment (6-mer frequency, TF over GST control). For GAAGCA, the binding signal is 1.35 fold enrichment (6-mer frequency, TF over GST control). Still for that read-out and setting: next, ACTGCC: 1.44 fold enrichment (6-mer frequency, TF over GST control); TGCGTA: 1.15 fold enrichment (6-mer frequency, TF over GST control).

Regarding CGCGTC, the binding signal is 1.24 fold enrichment (6-mer frequency, TF over GST control). Same read-out and setting: the result for CCGACA reads 1.18 fold enrichment (6-mer frequency, TF over GST control).
